In PubChem BioAssay AID488969 (Vanderbilt High Throughput Screening Facility, 2010) one finds z-score data, which are given here for 70 compounds.

Each structure is given as a SMILES string. In all, about 110,000 compounds were measured (“z-score”: median about -0.1, highest 2% from about 2 on). The entries come from a sample that favours the highest values as a whole. The source made the active and inactive calls.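 The calls were made as follows: active = z-score in the third read window above 3 or below -3; inactive = the rest.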

In this assay the target is Metabotropic glutamate receptor 8 (Rattus norvegicus) (UniProt P70579). Kind of assay: mGluR8 Gi/Go-coupled signaling modulation – cell-based, rat, thallium flux, HTS, primary screen (AID 488969). The conditions noted are these: HEK293 rat mGluR8, GIRK (G protein-gated inwardly rectifying potassium channel) thallium flux, FluoZin2; at 10 µM; stronger effect = higher value; submaximal glutamate (EC20) added with thallium.
Sequence of Metabotropic glutamate receptor 8 (Rattus norvegicus) (P70579 whole entry, looked up): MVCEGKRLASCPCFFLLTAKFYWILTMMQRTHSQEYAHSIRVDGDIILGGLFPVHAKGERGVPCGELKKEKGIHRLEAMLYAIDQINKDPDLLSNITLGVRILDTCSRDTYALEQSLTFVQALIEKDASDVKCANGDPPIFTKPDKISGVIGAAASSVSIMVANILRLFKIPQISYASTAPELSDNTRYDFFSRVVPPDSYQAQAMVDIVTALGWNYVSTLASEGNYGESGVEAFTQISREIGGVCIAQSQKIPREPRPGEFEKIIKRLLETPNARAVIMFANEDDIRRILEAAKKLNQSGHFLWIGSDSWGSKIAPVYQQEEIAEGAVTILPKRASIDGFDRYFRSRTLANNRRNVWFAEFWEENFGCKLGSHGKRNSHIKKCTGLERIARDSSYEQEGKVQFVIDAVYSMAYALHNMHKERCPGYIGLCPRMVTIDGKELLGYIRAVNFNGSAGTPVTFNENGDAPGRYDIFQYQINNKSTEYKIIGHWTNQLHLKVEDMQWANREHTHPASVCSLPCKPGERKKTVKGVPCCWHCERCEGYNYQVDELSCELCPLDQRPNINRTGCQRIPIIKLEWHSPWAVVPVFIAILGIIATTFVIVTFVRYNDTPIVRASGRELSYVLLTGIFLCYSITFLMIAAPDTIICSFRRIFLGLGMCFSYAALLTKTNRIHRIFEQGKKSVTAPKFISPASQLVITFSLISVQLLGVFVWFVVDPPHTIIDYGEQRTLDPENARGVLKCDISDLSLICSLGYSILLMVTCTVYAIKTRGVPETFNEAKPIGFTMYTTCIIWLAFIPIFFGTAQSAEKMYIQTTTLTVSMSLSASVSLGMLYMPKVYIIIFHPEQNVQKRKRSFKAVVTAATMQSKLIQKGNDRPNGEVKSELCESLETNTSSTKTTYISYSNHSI
Compound `CC1(C)Cc2nc3[nH]c(=S)n(-c4ccccc4)c(=O)c3cc2CO1` gave a z-score of -0.126.
Turning to `O=C(CSc1ncn(-c2ccccc2)n1)Nc1ccc(Br)cn1`, the z-score was -0.314.
On to `CC(=O)C1=C(C)NC(SCC(=O)c2ccccc2)=C(C#N)C1c1ccco1` (stereo not given), for which the z-score is -1.16.
In turn, `O=C(Nc1ccc2ccccc2c1)C(c1ccccc1)C1CCCC1` (stereo not given) registered a z-score of 0.0599.
Next, `CCOC(=O)c1ccc(NC(=O)CCNC(=O)c2ccc([N+](=O)[O-])cc2)cc1`: -0.327; `COc1ccc(-c2nnc(Nc3nc4c(OC)cccc4s3)o2)cc1`: 17.1 (active).
On to `CC(=O)Nc1ccc(NC(=O)C(F)(F)F)cc1`, for which the z-score worked out at 0.364.
In turn, `COC(=O)CNc1nc(OC)nc(N(C)C)n1` returned a z-score of 0.391.
Regarding `CC1=C/C(=N\OS(=O)(=O)c2ccccc2)C=CC1=O`, the z-score came out at 3.
With `CCCCOC(=O)Nc1ccc(S(=O)(=O)Nc2ccc([N+](=O)[O-])cc2)cc1`, the z-score was 0.51.
Next, `O=C(NCc1cn(-c2ccccc2)nc1-c1ccccc1)c1ccc([N+](=O)[O-])cc1`: -0.0499; `O=C(CCCOc1ccc(Cl)cc1Cl)Nc1cccnc1`: -0.0915.
Compound `O=C(CNC(=O)c1cccs1)NC1=NCCS1` registered a z-score of 0.647.
With `COC(=O)COc1cc(Br)c(/C=C2/SC(=O)N(CC(=O)N3CCCC3)C2=O)cc1OC`, the z-score was 0.0962.
On to `CC1=NNC(=O)C1CCC(=O)N/N=C/C(Br)=C/c1ccccc1` (stereo not given), for which the z-score was -0.0952.
The compound `COn1c(=O)c(=O)n(O)c2ccccc21` gave a z-score of -0.141.
For the compound `COc1ccc(-c2nn(-c3ccccc3)cc2C(=O)O)cc1OC`, the z-score is 0.191.
Consider `Cc1cc(CC(C)C)n(-c2nc3ccccc3c(=O)n2OCC(N)=O)n1`, for which the z-score is 3.83 (active).
As for `COc1cc(C2C(C(=O)N3CCOCC3)=C(C)NC3=C2C(=O)CCC3)ccc1OC(C)=O` (stereo not given), the z-score is 0.401.
Regarding `CN(C)CCCNC(=O)COc1ccc(Br)cc1Cl`, the z-score was found to be 0.032.
Regarding `S=C1NC(c2ccccc2)N2C(=S)NC(c3ccccc3)N12` (stereo not given), the z-score was -1.08.
In the case of `Cc1ccc2nsnc2c1S(=O)(=O)Nc1cccc2nsnc12`, the z-score was 14.7 (active).
Take `CCOc1ccc(C2=NNC(c3cccs3)=Nc3ccc(OC)cc32)cc1`: the z-score was 3.11 (active).
For `O=C(CCn1c(=O)c2ccccc2n(CC(=O)NC2CCCC2)c1=O)NCc1ccco1`, the z-score is -0.258.
Regarding `COC(=O)c1ccc(NC(CC(C)C)C(=O)OC)c([N+](=O)[O-])c1` (stereo not given), the z-score is 1.05.
The compound `CCN1C(=O)/C(=C\c2ccc3c(c2)OCO3)C(C(=O)OC)=C1C` yielded a z-score of -0.35.
For `COc1ccc(-c2nnc(NC(=O)c3ccc(F)cc3)o2)cc1`, the z-score was 5.46 (active).
With `O=C(C[n+]1cc(-c2ccccc2)n2c1CCC2)N1c2ccccc2Sc2ccccc21`, the z-score is -0.288.
In turn, `Cc1cc2c(C)nc3ccccc3c2o1` registered a z-score of -0.371.
`O=C(O)c1cccc(Nc2ncnc3c2cnn3-c2ccccc2)c1`: the z-score is -1.14.
In turn, `O=C1CCCc2c1[nH]c1ccc(CN3CCCCC3)cc21` registered a z-score of 0.129.
On to `O=C(COc1ccccc1)NC(=S)Nc1ccc2c(c1)Cc1ccccc1-2`, for which the z-score was 6.86 (active).
Compound `Cc1nc2c(C)cccc2cc1C(=O)N/N=C/c1cccc([N+](=O)[O-])c1` gave a z-score of -0.361.
Regarding `CCOCCc1nnc(NC(=O)c2cccc(F)c2)s1`, the z-score is -0.243.
For `CCCCCOc1ccc(Br)cc1/C(C)=N/NC1=NCCN1`, the z-score is 1.05.
Consider `COCc1nnc(NC(=O)c2ccc(S(=O)(=O)N3CCCCCC3)cc2)o1`, for which the z-score is -0.164.
For `COC(=O)c1ccccc1NC(=S)NC(=O)c1ccccc1` the value was 13.1 (active).
Regarding `Nc1sccc1C(=O)c1ccc(Cl)cc1`, the z-score is -0.434.
As to `C=CCNC(=O)CSc1cc([N+](=O)[O-])cc(S(=O)(=O)Cc2ccccc2)c1`, the z-score is 0.665.
The compound `COc1ccc(NC(=O)C(Sc2ccccc2)c2ccccc2)c(OC)c1` (stereo not given) showed a z-score of 2.25.
On to `CN1C(=O)NC(c2ccccc2)C2=C1CN(CCc1ccccc1)C2=O` (stereo not given), for which the z-score is 0.0172.
The compound `O=C(CCC(=O)OCC(=O)c1ccc(Cl)cc1Cl)Nc1cccc2cccnc12` came in with a z-score of 0.0344.
For `CCn1c(-c2cc(-c3cc(OC)ccc3OC)nc3ccccc23)n[nH]c1=S` the value was 0.132; for `C=CCC(NC(C)c1ccccc1)c1ccco1` (stereo not given), 0.174; for `CCC(=O)Nc1ccc(N2CCN(Cc3ccccc3)CC2)cc1`, 0.042.
In turn, `COc1cccc(C(=O)Nc2nnc(-c3cccs3)o2)c1` showed a z-score of 0.124.
As for `COC(=O)c1ccc(CSc2nnc(Nc3ccc(OC)cc3)s2)o1`, the z-score is 0.755.
Consider `Cc1ccc(CNC(=O)C(Cc2ccccc2)NS(=O)(=O)c2cccs2)cc1` (stereo not given), for which the z-score is -0.105.
Next, `O=C(COc1ccc([N+](=O)[O-])cc1)NCCC1=CCCCC1`: -0.0621.
The compound `COc1c2occc2c(OC)c2c(=O)cc(C(F)(F)F)oc12` came in with a z-score of 2.92.
In the case of `O=C(Nc1nnc(-c2ccc3c(c2)CCCC3)o1)c1ccccc1Cl`, the z-score is 5.26 (active).
For `COc1cccc(-c2nc(-c3ccc(NC(=O)Cc4ccccc4OC)cc3)no2)c1` the value was 0.363.
`COc1ccc(Nc2ncnc3ccccc23)c(OC)c1` came in with a z-score of -0.192.
`Cc1c(C(=O)Nc2ccc(-c3nnc4n3CCCCC4)cc2)oc2ccc(Br)cc12` returned a z-score of -0.49.
As to `Cc1ccc2c(Cl)cc(Cl)c(OCC(=O)Nc3cc(C)on3)c2n1`, the z-score was 0.0628.
For `O=C(COC(=O)c1ccc2c(=O)n3c(nc2c1)CCC3)Nc1ccccc1F` the value was -0.441; for `Cc1ccc(C)c(-n2ccnc2SCC(=O)O)c1`, -0.0351; for `Cc1cccc(N=C2NC(=O)/C(=C/C=C/c3ccco3)S2)c1C`, 3 (active).
As to `CCc1c(C)nc2ncnn2c1Nc1ccc(C(C)=O)cc1`, the z-score is 0.0606.
Take `CCC(=O)Nc1ccc2c(c1)ncn2-c1ccccc1`: the z-score turned out to be 0.261.
Take `O=C(COc1ccccc1)NNC(=S)NC(=O)c1ccc(Cl)cc1Cl`: the z-score is 5.19 (active).
In turn, `CCc1ccc(OCC(=O)N/N=C/c2ccc(OS(=O)(=O)c3ccc(C)cc3)c(OC)c2)cc1` registered a z-score of -0.212.
With `Cn1c2ccccc2c2cc(C(=O)NNS(=O)(=O)c3ccc(F)cc3)sc21`, the z-score was 5.09 (active).
For `COc1ccc(NC(=O)CCC(=O)N/N=C/c2ccc([N+](=O)[O-])s2)cc1` the value was -0.189; for `COCCNC(=O)CCCCCn1c(=S)[nH]c2ccccc2c1=O`, 1.77; for `Cc1ccc(CNCCC2=CCCCC2)cc1`, 2.07.
For `CC(c1ccco1)N(C(=O)c1ccccc1NS(=O)(=O)c1ccc(Cl)c([N+](=O)[O-])c1)c1ccccn1` (stereo not given) the value was 0.843; for `C/C(=N\NC(=S)NCCc1ccccc1)c1ccc(Cl)cc1`, 1.16.
Take `N=C1/C(=C/c2cccn2-c2cccc([N+](=O)[O-])c2)C(=O)N=C2SC=CN12`: the z-score came out at -0.207.
`COCCNC(=O)/C(C#N)=C/c1ccc(-c2ccc(S(=O)(=O)N3CCOCC3)cc2)o1` yielded a z-score of -0.137.
